Source: PubChem
The list is not random: actives were taken first. Their share in the collection is about 12%.
JMJD2A Tudor inh: blocks the human JMJD2A Tudor domain. AlphaScreen JMJD2A-Tudor / H3K4me3 peptide binding. Potency, µM (highest dose often 114 µM), for the others: at the highest dose activity change, negative = inhibition, usual class: inhibitors. 390,000 tested, 4.4% active. AID 504339; also: % is scaled to controls: 0 for no effect and ±100 for the full control effect; nearly all actives have a fitted effect of over 50% in size
G9a block: blocks human histone lysine methyltransferase G9a. Potency, µM (doses to about 102 µM), for inactives: at the top dose activity, negative = inhibition, usual class: inhibitors. 350,000 tested, 8.8% active. G9a H3K9 monomethylation, AlphaScreen, 2 h; also: % is scaled to controls: 0 for no effect and ±100 for the full control effect; nearly all actives have a fitted effect of over 75% in size
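AlphaScreen detection with an anti-monomethyl H3K9 antibody quantified product after a 2 h room-temperature reaction containing 500 nM biotinylated H3K9 peptide, 20 µM SAM and 20 nM enzyme, which had been preincubated 15 min with compound.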
BAZ2B block: blocks human BAZ2B | Q9UIF8 | AlphaScreen BAZ2B-H3K14Ac peptide displacement | Potency, µM (top dose mostly 114 µM), for the others: at the highest dose activity change, negative = inhibition, actives largely listed as inhibitors | 360,000 tested, 4.4% active | AID 504333; also: % is scaled to controls: 0 for no effect and ±100 for the full control effect; nearly all actives have a fitted effect of over 60% in size
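Inhibition is scored as reduced AlphaScreen emission. The BAZ2B/b-H3(5-23)K14Ac complex (50 nM each) in PBS pH 7.4, 0.01% Tween-20 meets compound (up to 110 uM) for 30 min at RT before bead addition.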
HP1b chromo inh: inhibitors of HP1-beta chromodomain binding to methylated histone tails | AlphaScreen HP1-beta / biotin-H3K9me3 peptide binding | Potency, µM (series often up to 114 µM), for the others: at the highest dose activity change, negative = inhibition, actives largely listed as inhibitors | 390,000 tested, 0.56% active; also: nearly all actives have a fitted effect of over 70% in size
Target sequence (P83916 whole entry, looked up): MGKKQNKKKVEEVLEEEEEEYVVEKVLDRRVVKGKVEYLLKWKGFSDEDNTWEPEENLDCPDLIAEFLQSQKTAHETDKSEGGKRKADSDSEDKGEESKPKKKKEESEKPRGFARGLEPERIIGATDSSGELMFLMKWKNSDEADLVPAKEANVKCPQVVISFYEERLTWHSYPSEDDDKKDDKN
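HP1-beta protein (50 nM final) preincubated 30 min at room temperature with biotinylated H3(1-18)K9me3 peptide (50 nM) in PBS pH 7.4, 0.01% Tween-20, then compound added for 30 min. AlphaScreen streptavidin donor/nickel chelate acceptor beads (10 ug/mL final), 30 min dark, luminescence read.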
Sfp inh: inhibitors of Bacillus subtilis Sfp phosphopantetheinyl transferase; 310,000 tested, 3.5% active; Potency, µM, for inactives: largest response in the series, negative = inhibition, actives largely listed as inhibitors; Biochemical Sfp PPTase activity, qHTS; Q9F4F7;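 also: the enzyme is Sfp with the accession as filed and its product quenches rhodamine fluorescence; 0% = enzyme reaction without inhibitor and -100% = no enzyme wells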
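Step 1, compound plus 15 nM Sfp-PPTase, 15 min, room temperature. Step 2, add rhodamine-CoA (5 uM) and BHQ-2-YbbR (12.5 uM). Step 3, read 525/598 nm fluorescence at 0 and 30 min.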
TDP1 inh: TDP1 (human) enzyme inhibition; Q9NUW8; recombinant TDP1, AlphaScreen DNA substrate cleavage; Potency, µM (top dose mostly 130 µM), for the others: at the highest dose activity change, negative = inhibition, hits mostly inhibitors; 350,000 tested, 0.28% active; AID 485290; also: % is scaled to controls: 0 for no effect and ±100 for the full control effect; nearly all actives have a fitted effect of over 40% in size
Target sequence (Q9NUW8 whole entry, looked up): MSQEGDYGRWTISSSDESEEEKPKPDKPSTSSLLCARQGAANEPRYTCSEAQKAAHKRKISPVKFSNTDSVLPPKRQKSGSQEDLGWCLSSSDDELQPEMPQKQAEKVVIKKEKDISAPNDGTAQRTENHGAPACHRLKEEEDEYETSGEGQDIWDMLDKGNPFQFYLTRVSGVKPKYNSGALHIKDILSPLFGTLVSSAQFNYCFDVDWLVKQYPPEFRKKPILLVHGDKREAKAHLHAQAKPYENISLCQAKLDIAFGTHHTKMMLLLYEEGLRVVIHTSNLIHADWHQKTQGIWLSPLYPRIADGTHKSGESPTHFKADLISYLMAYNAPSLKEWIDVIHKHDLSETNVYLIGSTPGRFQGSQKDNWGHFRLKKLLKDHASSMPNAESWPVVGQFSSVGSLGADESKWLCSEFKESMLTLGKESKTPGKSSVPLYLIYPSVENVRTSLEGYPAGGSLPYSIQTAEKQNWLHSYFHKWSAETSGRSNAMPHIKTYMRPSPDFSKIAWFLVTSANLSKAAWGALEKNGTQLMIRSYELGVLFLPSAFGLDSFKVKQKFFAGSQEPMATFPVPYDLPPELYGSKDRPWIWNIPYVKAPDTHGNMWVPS
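Compounds were preincubated with Tdp1 (1 nM final) for 15 min at room temperature before substrate (15 nM final) started a 5 min reaction; beads (10 ug/ml final) were then added for 10 min before AlphaScreen detection.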
Starred values were filed as active, the others as inactive; ? = inconclusive; . = not tested or not shown; [ ] = another dose, or the depositor's remark. Calls follow the shape of the dose curve; as a rule, active = well fitted curve in the direction sought with a large enough effect; inconclusive = small, poorly fitted or top-dose-only effect, or another doubt; inactive = no such curve, though single readings can be large; an effect the other way counts as inactive or inconclusive. Potency is read from the fitted curve at half-maximal effect.

SMILES	JMJD2A Tudor inh	G9a block	BAZ2B block	HP1b chromo inh	Sfp inh	TDP1 inh
CCNC(=O)NC(=O)CSc1ccc(S(=O)(=O)N2CCOCC2)cn1	-0.7%	.	.	46.8%	.	0.9%
COc1ccccc1-c1cncnc1NCCNC(C)=O	.	-4.2%[0.501 µM]	.	.	79.4µM*	.
Cc1nn(-c2cc(N3CCCCC3)ccc2N)c(=O)c2ccccc12	-16.5%	3.16µM*	-3.0%	-0.2%	7.0%	8.7%
C[C@H]1CN([C@@H](C)CO)C(=O)Cc2cc(NC(=O)C3CC3)ccc2O[C@H]1CN(C)Cc1ccc(C(=O)O)cc1	-12.4%	.	.	45.2%	.	1.4%
COc1ccc(C2=NN(C(=O)CCCC(=O)O)C(c3cn(-c4ccccc4)nc3-c3ccccc3)C2)cc1 (stereo unspecified)	56.2µM*	?	56.2µM*	32.2%	7.9%	.
CCOC(=O)c1c(-c2ccc(C)s2)csc1N	?	?	?	?	11.2µM*	5.1%
CCc1ccc2c(COC(=O)c3n[nH]c4ccccc34)cc(=O)oc2c1	?	35.5µM*	-1.5%	41.5%	-9.0%	-2.0%
CC(=O)N1c2ccc(Cl)cc2C2C=CCC2C1c1cccc2ccccc12 (stereo unspecified)	-35.4%	12.6µM*	-32.7%	3.8%	?	0.0%
CCC(CO)Oc1cc(NCc2ccccn2)c2ncn(C(C)C)c2c1 (stereo unspecified)	?	.	.	29.8%	.	2.5%
O=C(COc1coc(CN2CCc3ccccc32)cc1=O)Nc1ccc([N+](=O)[O-])cc1	-14.5%	-2.5%	-36.6%	17.9%	.	-5.9%
CCc1nnc(NC(=O)CCC(=O)Nc2ccc(C)cc2)s1	3.1%	12.1%[0.0925 µM]	2.3%	10.2%	-0.8%	1.4%
COc1cc2cc(C(c3nnnn3C3CCCC3)N3CCc4ccccc43)c(=O)[nH]c2cc1OC (stereo unspecified)	-10.7%	44.7µM*	-10.6%	26.5%	-10.1%	7.7%
C/C(=N\OC(=O)c1c(-c2c(F)cccc2Cl)noc1C)c1nccs1	0.7%	15.5%	-1.0%	44.8%	3.1%	2.7%
C[Si](C)(C)O[Si](C)(C)C	.	24.1%[59 µM]	.	.	14.6%	4.3%
CCOC(=O)C1(C)/C(=N/Nc2ccccc2OC)C(=O)C(=O)N1c1ccccc1 (stereo unspecified)	25.1µM*	4.47µM*	39.8µM*	39.8µM*	-23.1%	10.1%
COc1cc(/C=C/C(=O)OCC(=O)Nc2ccc(Cl)cn2)ccc1O	-10.0%	-39.7%[12.7 µM]	?	29.2%	.	28.2µM*
O=C(NCCc1ccccc1)c1cc(=O)c2ccccc2o1	-5.6%	.	-4.5%	22.2%	7.6%	-8.6%
COc1cc(/C=N/NC(=O)c2ccc([N+](=O)[O-])cc2Cl)cc(Br)c1O	-4.1%	44.7µM*	2.0%	10.1%	1.2%	1.1%
C=CCNc1nnc(SC2CC(=O)N(c3ccc(OCCC)cc3)C2=O)s1 (stereo unspecified)	35.5µM*	8.91µM*	-4.4%	-23.6%	50.1µM*	3.5%
Cc1ccccc1N1C(=O)C(Cl)=C(N2CCCCCC2)C1=O	84.8%	133.9%	127.0%	278.6%	-26.2%	-12.5%
CCc1ccc(NC(=O)c2sc3nc4n(c(=O)c3c2C)CCC4)cc1	-16.1%	80.0%	-16.8%	21.2%[57 µM]	-3.8%	2.2%
COc1ccc(N2C(=O)Cc3cc(OC)c(OC)cc3C2c2ccc(F)cc2)cc1 (stereo unspecified)	-15.6%	-22.7%[59 µM]	-19.2%	33.7%	.	9.8%
Cc1ccc(C)c(-n2c(-c3csc(C)c3)n[nH]c2=S)c1	22.4µM*	0.282µM*	-28.7%	-1.2%	16.8%	7.1%
CN(C)c1ccc(/C=C/c2cc[n+](C)cc2)cc1	-20.0%	10µM*	?	-27.4%	2.7%	2.0%
CCOc1ccccc1NC(=O)c1ccc2oc(=O)c(S(=O)(=O)c3ccc(F)cc3)cc2c1	-19.2%	-18.1%[59 µM]	-17.0%	21.5%	.	-2.3%
SMILES	JMJD2A Tudor inh	G9a block	BAZ2B block	HP1b chromo inh	Sfp inh	TDP1 inh
CCCCOc1ccc(NC(=O)C(=O)NCCCn2ccnc2)cc1	-21.8%	-15.3%	-36.3%	30.2%	1.6%	7.9%
OCCCn1c(-c2ccc(F)cc2)csc1=Nc1ccc(F)cc1	39.8µM*	15.8µM*	44.7µM*	?	.	13.6%
COCCn1c(=NC(=O)c2cc(Cl)sc2Cl)sc2cc(S(N)(=O)=O)ccc21	-6.8%	28.2µM*	-8.4%	16.2%	10.9%	1.8%
O=C(O)C1OC(Oc2c(-c3ccc(O)c(O)c3)oc3cc(O)cc(O)c3c2=O)C(O)C(O)C1O (stereo unspecified)	31.6µM*	31.6µM*	35.5µM*	?	-9.7%	-13.7%
COc1ccc(N/C=C\C(=O)c2ccc3ccccc3c2)cc1	-10.0%	?	-23.0%	60.1%	12.2%	.
O=C(Cc1ccc(Br)cc1)N1CCOCC1	-9.0%	79.4µM*	-7.8%	22.8%	19.6%	.
CCOc1ccc(CCNC(=O)c2ccc(CS(=O)(=O)Cc3ccccc3Cl)o2)cc1OCC	-26.8%	-5.0%[59 µM]	?	26.5%	.	11.6%
CCN(CC(=O)Nc1ccc(OC)cc1)C(=O)c1ccc([N+](=O)[O-])cc1	10µM*	0.7%	5.1%	12.1%	-22.5%	-13.5%
O=C(CNS(=O)(=O)c1ccc(Br)s1)N1CCN(c2ccc(F)cc2)CC1	-20.1%	5.7%[59 µM]	-34.7%	-11.4%	2.9%	-7.6%
CC(=O)Nc1ccc(NC(=O)CSc2nnc(NC(=O)C3CC(=O)N(c4ccccc4)C3)s2)cc1 (stereo unspecified)	-12.5%	39.8µM*	-16.9%	52.4%	7.6%	3.7%
COc1ccc(/C(C)=N/NC(=O)c2nnn(-c3nonc3N)c2-c2ccccc2)cc1	-7.0%	50.1µM*	?	26.2%	-22.0%	-12.8%
COc1ccc2oc(-c3cccc(NC(=O)c4sc5c([N+](=O)[O-])cccc5c4Cl)c3)nc2c1	0.0%	-10.8%[59 µM]	-8.6%	17.7%	.	-1.9%
CCn1c(C)cc(=S)c2ccccc21	-26.0%[57.1 µM]	3.16µM*	-30.9%	20.4%	?	7.7%
CC(=O)N1CCN(c2ccc(NC(=S)NC(=O)c3ccccc3)cc2)CC1	?	-24.7%[59 µM]	0.3%	-17.3%	4.2%	0.0%
O=C(CCc1ccccc1)NC1(Cc2ccccc2)CCN(CCCc2ccccc2)C1=O (stereo unspecified)	-21.7%	-1.0%[0.501 µM]	-2.2%	19.9%	.	-4.4%
Brc1ccc(-c2csc(/N=C/N3CCOCC3)n2)cc1	-19.0%	50.1µM*	-38.8%	2.5%	6.1%	0.0%
NC(=O)[C@@H]1CCCNc2c(I)cc([N+](=O)[O-])cc2C(=O)N[C@@H](CCCN=C(N)N)C(=O)N[C@@H](CCCN=C(N)N)C(=O)N1	.	14.1µM*	-34.7%	.	-5.0%	-3.9%
CCC(c1c(C)[nH]oc1=O)c1c(C)[nH]oc1=O	25.1µM*	?	-96.7%	-3.8%	-17.6%	-8.2%
CC(=O)c1ccc(NC(=O)Cn2cnc3nc4c(cc3c2=O)CC(C)CC4)cc1 (stereo unspecified)	1.6%	5.5%[59 µM]	-2.0%	23.0%[57 µM]	.	-0.6%
